{"source": "PubChem BioAssay (NCATS)", "note": "Records with an inconclusive call do not appear. A call without a number means that no potency is given here. Activity calls are given as the source filed them. Calls follow the shape of the dose curve; as a rule, active = well fitted cell-killing curve with a large enough effect; inconclusive = small, poorly fitted or top-dose-only effect, or effect the other way; inactive = no such curve, though single readings can be large or run the other way. Where a SMILES comes first, the peptide text is derived from it. Bridges are numbered along the chain shown (N, C = ends). [ ]: non-standard residue; d: D form. The star is where a group is joined. X1 = CC[C@@H](C)[C@@H](N)C1=N[C@H](C(=O)*)CS1; d(aIle) = CC[C@H](C)[C@@H](N)C(=O)O; dOrn = NCCC[C@@H](N)C(=O)O", "data": [{"assay": "qHTS assay to identify small molecule inhibitors of chordoma cells - UCH-1 (AID 1259355); also: nearly all actives have a fitted effect of over 55% in size", "conditions": "UCH-1 chordoma viability, CellTiter-Glo, 48 h, combination, with auranofin plus four topoisomerase inhibitors; series mostly up to 46.1 µM", "summary_of_the_method": "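Luminescent ATP read-out (CellTiter-Glo, 30min at room temperature) measured viability of UCH-1 cells exposed for 48hr to test drugs at 15 concentrations, co-dosed with a five-agent combination of auranofin, camptothecin, doxorubicin, rubitecan and topotecan.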", "values": [{"smiles": "CC[C@@H](C)[C@@H](N)C1=N[C@H](C(=O)N[C@@H](CC(C)C)C(=O)N[C@@H](CCC(=O)O)C(=O)N[C@@H](C(=O)N[C@@H]2CCCCNC(=O)[C@@H](CC(N)=O)NC(=O)[C@@H](CC(=O)O)NC(=O)[C@@H](Cc3cnc[nH]3)NC(=O)[C@@H](Cc3ccccc3)NC(=O)[C@@H]([C@H](C)CC)NC(=O)[C@@H](CCCN)NC2=O)[C@@H](C)CC)CS1", "note": "(X1-LE[d(aIle)][dK][dOrn][dI][dF][dH][dD][dN]; lactam 4-C)", "Potency": "inactive"}, {"smiles": "NC(N)=NCC1COC2(CCCCC2)O1", "note": "(stereo not drawn)", "Potency": "inactive"}, {"smiles": "FC(F)(F)COCC(F)(F)F", "Potency": "inactive"}, {"smiles": "COC(=O)CCC[N+](C)(C)C", "Potency": "inactive"}, {"smiles": "CC(C)(CO)[C@@H](O)C(=O)NCCCC(=O)O", "Potency": "inactive"}, {"smiles": "CC(C)C[C@@H](NC(=O)[C@@H](O)[C@H](N)Cc1ccccc1)C(=O)O", "Potency": "inactive"}, {"smiles": "c1ccc2cc(C3=NCCN3)ccc2c1", "Potency": "inactive"}, {"smiles": "O=C(NCCNCC(O)COc1ccc(O)cc1)N1CCOCC1", "note": "(stereo not drawn)", "Potency": "inactive"}, {"smiles": "CCCCCCCCCC(=O)NO", "Potency": "inactive"}, {"smiles": "COC1[C@@H](O[C@@H]2O[C@H](C)[C@@H](O[C@H]3C[C@@](C)(O)[C@H](OC(=O)CC(C)C)[C@H](C)O3)[C@H](N(C)C)[C@H]2O)[C@@H](CC=O)C[C@@H](C)[C@@H](O)/C=C/C=C/C[C@@H](C)OC(=O)C[C@H]1OC(C)=O", "note": "(stereo partly drawn)", "Potency": "inactive"}, {"smiles": "CCC(Cc1c(I)cc(I)c(O)c1I)C(=O)O", "note": "(stereo not drawn)", "Potency": "inactive"}, {"smiles": "C=CC[N+]1([C@H]2C[C@H]3[C@@H]4CC[C@H]5C[C@H](O)[C@@H](N6CCOCC6)C[C@]5(C)[C@H]4CC[C@]3(C)[C@H]2OC(C)=O)CCCC1", "Potency": "inactive"}, {"smiles": "CCCCCCCCCCCCCCCCCCOCC(COP(=O)([O-])OCC[N+](C)(C)C)OC", "note": "(stereo not drawn)", "Potency": "inactive"}, {"smiles": "CCCCCCCCCCCCCCCCCC(=O)OCC(C)O", "note": "(stereo not drawn)", "Potency": "inactive"}, {"smiles": "O=C(O)c1ccc(NC2OC[C@@H](O)[C@H](O)[C@H]2O)cc1", "note": "(stereo partly drawn)", "Potency": "inactive"}, {"smiles": "CC(/C=C/C=C(\\C)C(=O)O[C@@H]1O[C@H](CO[C@@H]2O[C@H](CO)[C@@H](O)[C@H](O)[C@H]2O)[C@@H](O)[C@H](O)[C@H]1O)=C\\C=C\\C=C(C)\\C=C\\C=C(/C)C(=O)O[C@@H]1O[C@H](CO[C@@H]2O[C@H](CO)[C@@H](O)[C@H](O)[C@H]2O)[C@@H](O)[C@H](O)[C@H]1O", "Potency": "inactive"}, {"smiles": "C[C@@H]1O[C@@H](OC[C@H]2O[C@@H](Oc3c(-c4ccc(OCCO)c(OCCO)c4)oc4cc(OCCO)cc(O)c4c3=O)[C@H](O)[C@@H](O)[C@@H]2O)[C@H](O)[C@H](O)[C@H]1O", "Potency": "inactive"}, {"smiles": "C[Se]CC[C@H](N)C(=O)O", "Potency": "inactive"}, {"smiles": "COc1ccc2cc([C@H](C)CO)ccc2c1", "Potency": "inactive"}, {"smiles": "CN(Cc1ccccc1)Cc1ccccc1", "Potency": "inactive"}, {"smiles": "FC(F)(F)C(F)(F)C(F)(F)C(F)(F)C(F)(F)C(F)(F)F", "Potency": "inactive"}, {"smiles": "C=CC(=O)O", "Potency": "inactive"}, {"smiles": "CCc1ncnc2cc(OC)c(OC)cc12", "Potency": "inactive"}, {"smiles": "CC(C)(CO)[C@@H](O)C(=O)NCCC(=O)NCCSSCCNC(=O)CCNC(=O)[C@H](O)C(C)(C)CO", "Potency": "inactive"}, {"smiles": "NC[C@H]1O[C@H](O[C@H]2[C@H](O)[C@@H](O[C@H]3O[C@H](CO)[C@@H](O)[C@H](N)[C@H]3O)[C@H](N)C[C@@H]2N)[C@H](N)C[C@@H]1O", "Potency": "inactive"}, {"smiles": "CC(=O)Oc1cc(C(F)(F)F)ccc1C(=O)O", "Potency": "inactive"}, {"smiles": "NC[C@H]1O[C@H](O[C@H]2[C@H](O)[C@@H](O[C@H]3O[C@H](CO)[C@@H](O)[C@H](N)[C@H]3O)[C@H](N)C[C@@H]2N)[C@H](O)[C@@H](O)[C@@H]1O", "Potency": "inactive"}, {"smiles": "CCOC(=O)c1c[nH]c2cc(OCC(C)C)c(OCC(C)C)cc2c1=O", "Potency": "inactive"}, {"smiles": "CC(C)Cc1ccc([C@@H](C)C(=O)NS(C)(=O)=O)cc1", "Potency": "inactive"}, {"smiles": "O=C(O)COc1ccccc1/C=N/NC(=O)c1ccncc1", "Potency": "inactive"}, {"smiles": "CC[C@H]1OC(=O)[C@H](C)[C@@H](O[C@H]2C[C@@](C)(OC)[C@@H](O)[C@H](C)O2)C(C)[C@@H](O[C@@H]2O[C@H](C)C[C@H](N(C)C)[C@@H]2O)[C@](C)(OC)C[C@@H](C)C(=O)[C@H](C)[C@@H](O)[C@]1(C)O", "note": "(stereo partly drawn)", "Potency": "inactive"}, {"smiles": "F[Si-2](F)(F)(F)(F)F", "Potency": "inactive"}, {"smiles": "CN[C@@H]1[C@@H](O)[C@@H](O[C@@H]2[C@@H](O)[C@H](O[C@H]3O[C@H](CN)[C@@H](O)[C@H](O)[C@H]3O)[C@@H](N)C[C@H]2NC(=O)C(O)CN)OC[C@]1(C)O", "note": "(stereo partly drawn)", "Potency": "inactive"}, {"smiles": "Cc1nc(NS(=O)(=O)c2ccc(N)cc2)nc(C)c1Br", "Potency": "inactive"}, {"smiles": "CC1C(=O)CC2C3(C)CCC2(C(C)C(=O)O)C(=O)C13", "note": "(stereo not drawn)", "Potency": "inactive"}, {"smiles": "N[C@H](CC(=O)O)C(=O)O", "Potency": "inactive"}, {"smiles": "C=CC1=C(C(=O)O)N2C(=O)[C@@H](NC(=O)/C(=N\\O)c3csc(N)n3)[C@H]2SC1", "note": "(stereo in doubt)", "Potency": "inactive"}, {"smiles": "CC(=O)N[C@@H](C=O)[C@@H](O)[C@H](O)[C@H](O)CO", "Potency": "inactive"}]}]}
